# Results: PubChem BioAssay AID449762 (Southern Research Specialized Biocontainment Screening …, 2010)
# Screen size: about 330,000 compounds; about 1,900 (0.58%) were called active. Not shown: some 4% with an inconclusive outcome. Not all results are given here. Results with a measured potency or affinity are listed apart. A number with no mark means an inactive call. Cut-off read from the data, not from the text of the source: inconclusive = inhibition above about 70% without an active follow-up result; inactive = below that.
# Assay: M. tuberculosis growth inhibition, HTS (AID 449762);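 note: bacterial growth assessed after seven days of incubation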
# Details: M. tuberculosis H37Rv growth inhibition, 7H9 media; at 25 µM; active compounds read high
row,SMILES,inhibition
1,Cc1ccc(Cn2c(=N)n(CC(O)c3ccco3)c3ccccc32)cc1 (stereo not drawn),-10.2%
2,N=c1n(Cc2ccccc2)c2ccccc2n1CC(O)c1ccco1 (stereo not drawn),-2.81%
3,COc1ccc(C(=O)CC(c2ccccc2)S(=O)(=O)c2ccc(C)cc2)cc1 (stereo not drawn),11.8%
4,COc1ccc(C(CC(=O)c2ccccc2)S(=O)(=O)c2ccccc2)cc1 (stereo not drawn),21.9%
5,O=[N+]([O-])c1cccc(/C=N/Nc2nc(C(Cl)(Cl)Cl)nc3ccccc23)c1,4.81%
6,COc1ccc(CN=C2NC(=O)CC(C(=O)Nc3ccc(Cl)cc3)S2)cc1 (stereo not drawn),-3.21%
7,O=C(Nc1ccc(S(=O)(=O)Nc2nccc(C3Cc4ccccc4C(=O)O3)n2)cc1)c1ccccc1 (stereo not drawn),0.33%
8,Cc1cc(C)c(NC(=O)CCCn2c(=O)oc3ccccc32)c(C)c1,0.61%
9,Cc1[nH][nH]c(=O)c1C(c1ccc(-c2cccc(C(=O)O)c2)o1)c1c(C)[nH][nH]c1=O,0.63%
10,Cc1[nH][nH]c(=O)c1C(c1ccc(-c2cccc(Cl)c2)o1)c1c(C)[nH][nH]c1=O,4.79%
11,CC(OC(=O)c1nn(C(C)C)c(=O)c2ccccc12)C(=O)Nc1ncc(Cl)cc1Cl (stereo not drawn),-5.66%
12,Cc1cc(=O)oc2cc(OC(C)C(=O)N3CCCc4ccccc43)ccc12 (stereo not drawn),-5.32%
13,CC(NCC1COc2ccccc2O1)C1COc2ccccc2O1 (stereo not drawn),-4.91%
14,CC1CN(c2ccc(Cl)nn2)CC(C)O1 (stereo not drawn),7.67%
15,COc1ccc(C(CCN(Cc2ccc(OC)c(OC)c2)C(C)=O)c2ccccc2)cc1 (stereo not drawn),-0.43%
16,COc1ccc(C(CCN(Cc2ccc(OC)c(OC)c2)C(C)=O)C(C)C)cc1 (stereo not drawn),2.76%
17,CCC1CN(C(=O)N2CCC(C(=O)Nc3ccccc3OC)CC2)c2ccccc2O1 (stereo not drawn),10.6%
18,O=S(=O)(c1ccc2ccccc2c1)N1CCN(S(=O)(=O)N2CCCCC2)CC1,0.71%
19,COc1ccc(C2=NOC(C(=O)N3CCN(C(=O)c4ccco4)CC3)C2)cc1OC (stereo not drawn),2.5%
20,O=C(c1ccco1)N1CCN(C(=O)C2CC(c3ccc(F)cc3)=NO2)CC1 (stereo not drawn),10.6%
21,Cn1c(CSc2nc3ccccc3s2)nnc1SCC(=O)NCCN1CCOCC1,1.49%
22,CCCCn1nc(C(=O)Oc2ccc3c(C)cc(=O)oc3c2)c2ccccc2c1=O,64.9%
23,CCn1c(SCC(=O)NC2CCCCC2)nc2ccccc2c1=O,-17.1%
24,CCOC(=O)CSc1nc2ccccc2c(=O)n1CC,-0.95%

row,SMILES,inhibition
1,O=C(Nc1ccn([C@H]2CC[C@@H](CO)O2)c(=O)n1)c1ccccc1,-7.83%
2,O=C(COC(=O)/C=C/c1cccc(Br)c1)NC1CCCCC1,1.15%
3,CCC(C(=O)n1cccc1C#N)c1ccccc1C (stereo not drawn),-5.42%
4,CCOC(=O)c1nn(-c2ccc(Cl)cc2)cc1O,47.5%
5,CCOC(=O)c1nn(-c2ccc(C)cc2)cc1O,25.8%
6,O=C(/C=C/Nc1ccc(Br)cc1F)c1ccco1,4.98%
7,O=C(Oc1ccc(Br)cc1C(=O)/C=C/c1ccccc1F)c1ccco1,0.45%
8,CS(=O)(=O)c1ccc(C(=O)OCC(=O)N2CCCc3ccccc32)cc1,-0.56%
9,CCNS(=O)(=O)c1ccc(C(=O)OCC(=O)N2CCCc3ccccc32)cc1,5.95%
10,O=C1C=C(NCc2ccco2)C2(CCCCC2)O1,-1.04%
11,CCNc1nc(NC(C)C)nc(ON=C(C)C)n1,-5.67%
12,Cc1cc(C(=O)N=Nc2c(O)n(C)c3ccccc23)c(C)o1,5.51%
13,COc1ccc(C(C)=O)cc1COC(=O)c1cc2ccccc2cc1O,-1.43%
14,COc1ccc(C(C)=O)cc1COC(=O)c1cc(C)nc2ccccc12,11.9%
15,C=CCn1c(C)c(/C=C/c2cc[n+](C)cc2)c2ccccc21,0.73%
16,Cc1ccc2[nH]cc(/C=C/c3cc[n+](C)cc3)c2c1,-0.27%
17,Cc1c(C)n2c(SCC(=O)Nc3cccc4ccccc34)nnc2[nH]c1=O,5.62%
18,Cc1onc(-c2c(Cl)cccc2Cl)c1C(=O)O/N=C(\C#N)c1c(Cl)cccc1Cl,-0.37%
19,C/C(=N\OC(=O)c1c(-c2c(F)cccc2Cl)noc1C)c1nccs1,3.84%
20,CCOC(=O)[C@H]1[C@H]2COc3ccc(Br)cc3[C@@H]2N2C(=O)N(c3ccccc3)C(=O)[C@@]12C,6.24%
21,CCOc1ccc(CNC(=O)C2CCCN(S(=O)(=O)N3CC(C)CC(C)C3)C2)cc1OC (stereo not drawn),-1.45%
22,COC(OC)c1ccnc(-c2ccc(OC(C)=O)cc2)n1,0.19%
23,COC(OC)c1ccnc(-c2ccc(OC(=O)c3ccccc3)cc2)n1,57%
24,CCC[N+](CC#Cc1ccccc1)(CCC)CC(=O)OC,0.57%

row,SMILES,inhibition
1,Cc1occc1-c1nnc(SCC(=O)NC2CC2)n1C(C)C,6.3%
2,CCOCCn1c(=O)c2c(nc3n2CCCN3Cc2ccccc2)n(C)c1=O,4.47%
3,CCCC(O)(c1ccc(CC)cc1)C(CN1CCOCC1)c1ccccc1 (stereo not drawn),9.99%
4,CCOC(=O)CSc1nc2ccsc2c(=O)n1C1CCN(C(=O)OCC)CC1,39.3%
5,CCOC(=O)N1CCC(n2c(SCC(=O)c3ccccc3)nc3ccsc3c2=O)CC1,-5.37%
6,COc1ccc(/C=N/NC(=O)c2cccc(C(=O)N/N=C/c3ccc(OC)cc3)n2)cc1,-1.47%
7,O=C(CN1C(=O)COc2ccccc2C1=O)c1ccc2c(c1)OCCO2,4.6%
8,O=C(OC(C(=O)c1c[nH]c2ccccc12)c1ccccc1)c1cnccn1 (stereo not drawn),1.97%
9,Nc1nnnn1/N=C/C=C/c1ccccc1,-3.78%
10,Nc1nnnn1/N=C/c1ccccc1,-0.26%
11,CCOC(=O)N1CCC(N2C(=O)c3ccc(C(=O)Nc4ccc(F)cc4F)cc3C2=O)CC1,-5.69%
12,CCOC(=O)N1CCN(S(=O)(=O)c2ccc(C(=O)N(CCN(C)C)c3nc4c(C)cccc4s3)cc2)CC1,-14.4%
13,CC1=C(c2ccc(F)cc2)[N+](=O)C(C)(C)N1[O-],-6.06%
14,Cc1ccc(C(C(=O)NC(C)(C)C)N(Cc2ccccc2)C(=O)c2snc(C(N)=O)c2N)o1 (stereo not drawn),-7.23%
15,COc1ccc(/C=C2/C(=O)N(c3ccccc3)N=C2C)cc1OC,8.2%
16,COc1cc(/C=C2/C(=O)N(c3ccccc3)N=C2C)ccc1OS(=O)(=O)c1ccccc1,11%
17,CCOC(=O)N1CCN(Cc2ccc3ccccc3c2)CC1,9.89%
18,O=C(Nc1cccn2ncnc12)C(Cl)Cl,8.05%
19,CCCCC(=O)Nc1cccn2ncnc12,-5.05%
20,Cc1ccc(/C=C2/SC(=S)N(CCC(=O)N3CCOCC3)C2=O)cc1,-5.59%
21,CCCn1c(=N)n(CC(=O)c2ccc(Cl)cc2)c2ccccc21,20.9%
22,CCCCn1c(=N)n(CC(=O)c2ccc(OC)cc2)c2ccccc21,2.91%
23,Cc1ccc(S(=O)(=O)NCc2ccc(C(=O)NCc3cccnc3)cc2)cc1,-0.01%
24,Cc1cc(NC(=O)c2cc(-c3cccc(Cl)c3)on2)no1,4.25%

row,SMILES,inhibition
1,O=C(NNS(=O)(=O)c1ccccc1[N+](=O)[O-])c1ccccc1[N+](=O)[O-],-1.87%
2,C=CCSC1=N/C(=C\c2ccc3c(c2)OCO3)C(=O)S1,2.93%
3,CCc1nc(N=C(N)N)nc2ccccc12,-2.46%
4,Cc1nc(N=C(N)N)nc2ccccc12,0.45%
5,Cc1ccc(C2C(=O)c3ccccc3C2=O)cc1,7.43%
6,Cc1cc(C2C(=O)c3ccccc3C2=O)c(C)c(C)c1C,30.3%
7,CC(=O)NC12CC3CC(C1)CC(C(=O)N(C)CC(=O)Nc1cccc(F)c1)(C3)C2,6.36%
8,CC(NC(=O)c1cc(COc2c(F)cccc2F)on1)c1cnn(-c2ccccc2)c1 (stereo not drawn),1.01%
9,Cc1sc2ncnc(N3CCC(C(=O)N(C)CC(=O)Nc4ccccc4Cl)CC3)c2c1C,67.4%
10,CCCCn1c(N)c(N(CC(C)C)C(=O)C2CCN(c3ncnc4sc(C)c(C)c34)CC2)c(=O)[nH]c1=O,54.4%
11,CNC(=O)CSc1nnc(-c2ccco2)n1-c1cccc(C)c1C,-8.51%
12,O=C(Cc1ccc(F)cc1)NCCS(=O)(=O)N1CCN(c2ccccc2)CC1,-9.43%
13,COc1ccc(/C=C2\SC(=S)N(Cc3cccnc3)C2=O)cc1C,12.2%
14,Cc1ccc(S(=O)(=O)N2CCC(C(=O)OCC(=O)NCCc3ccccc3)CC2)cc1C,1.72%
15,CCOC(=O)C1CCN(S(=O)(=O)c2ccc(C)c(C)c2)CC1,-5.37%
16,COc1cccc(NC(=O)[C@H](Cc2ccccc2)NC(=O)[C@@H]2Cc3ccccc3CN2)c1,-7.04%
17,O=C(Nc1ccc(C(F)(F)F)cc1-c1ccccc1)c1ccccc1,-5.73%
18,O=C(Nc1cnccn1)C1c2ccccc2Oc2ccccc21,-4.63%
19,CCOC(=O)c1c(C)[nH]c(C)c1C(=O)CN1C(=O)NC2(CCC(C)CC2)C1=O (stereo not drawn),-4.05%
20,CCc1ccc2oc(-c3cc(N)ccc3O)nc2c1,-0.82%
21,CCc1ccc2oc(-c3cc(N)cc(C)c3O)nc2c1,42.6%
